For 13 compounds, growth results are on record in PubChem BioAssay (NCI).

Compounds without any hit were thinned out: in the full panel of roughly 83,000, 20% have a hit.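 Cells were grown in 96-well plates and exposed to the test compound at a single concentration for 48 hours; results are reported as percent growth, with values below 10 considered active.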 Values without a mark were called inactive. Calls of active or inactive are those of the source.

Holding throughout (assay): NCI-60 one-dose screen, 48 h (100 = growth as untreated, 0 = no growth, -100 = all killed)
One test has as its system NCI-H23 lung. The following applies: 10 µM unless noted.
The next test relates to NCI-H226 lung. The following applies: 10 µM unless noted.
The subject of the next test is NCI-H322M lung. The following applies: 10 µM unless noted.
The test system of another test is HOP-62 NSCLC. The following applies: 10 µM unless noted.
The subject of a further test is NCI-H460 lung. As to conditions: 10 µM unless noted.
For the next test, the system named is HOP-92 NSCLC. As to conditions: 10 µM.
The next test relates to NCI-H522 lung. As to conditions: 10 µM unless noted.
Another test deals with A549/ATCC NSCLC. As to conditions: 10 µM unless noted.
A further test concerns 786-0 renal. The following applies: 10 µM unless noted.
The test system of a further test is COLO 205 colon. As to conditions: 10 µM unless noted.

For `COc1cccc(O)c1/C=C(/C)c1ccc2c(OC)cccc2[o+]1`, the growth is 103% in the test with NCI-H23 lung; 105% in the test on NCI-H226 lung; 103% with NCI-H322M lung; 92.5% with HOP-62 NSCLC; 109% in the test on NCI-H460 lung; 104% in the test on HOP-92 NSCLC. Besides, the growth in the test with NCI-H522 lung is 98.5%; with A549/ATCC NSCLC, 107%; in the test on 786-0 renal, 101%; in the test on COLO 205 colon, 117%.
Regarding `COc1ccc(N2C(=O)c3cc(Cl)ccc3NC2SCc2ccccc2)cc1` (stereo not drawn), the growth in the test with NCI-H23 lung was 97%; in the test with NCI-H226 lung, 96.2%; in the test with NCI-H322M lung it was 97.1%; with HOP-62 NSCLC it was 102%; with NCI-H460 lung, 109%; in the test with HOP-92 NSCLC, 92.1%. Also, the growth in the test with NCI-H522 lung was 87.4%; in the test on A549/ATCC NSCLC, 91.5%; in the test on 786-0 renal it was 92%; in the test with COLO 205 colon it was 114%.
Consider `C#Cc1nc(C(C)=O)cs1`, for which the growth in the test with NCI-H23 lung was 102%; in the test with NCI-H226 lung, 99.7%; in the test with NCI-H322M lung, 106%; with HOP-62 NSCLC, 103%; with NCI-H460 lung, 106%; in the test on HOP-92 NSCLC, 111%. In addition, the growth with NCI-H522 lung is 92.1%; with A549/ATCC NSCLC it was 108%; with 786-0 renal, 98.6%; in the test with COLO 205 colon, 115%.
With `COc1cc(-c2nnc(SCc3ccc(O)c4ncccc34)n2-c2ccccc2)cc(OC)c1OC`, the growth in the test on NCI-H23 lung was 9.25% (active); in the test on NCI-H226 lung, 8.85% (active); with NCI-H322M lung, 19.2%; in the test with HOP-62 NSCLC, 6.41% (active); with NCI-H460 lung, -29.8% (active); with HOP-92 NSCLC, -12.5% (active). In addition, the growth in the test with NCI-H522 lung is -8.34% (active); in the test on A549/ATCC NSCLC it was 0.31% (active); with 786-0 renal it was 8.31% (active); with COLO 205 colon, 10.1%.
For `NS(=O)(=O)c1ccc(Nc2nc(N/N=C/c3ccccn3)nc(Nc3ccccc3)n2)cc1`, the growth in the test with NCI-H23 lung was -7.29% (active); with NCI-H226 lung, -49.1% (active); with NCI-H322M lung, -9.94% (active); with HOP-62 NSCLC, -28.6% (active); in the test on NCI-H460 lung, 3.8% (active); in the test with HOP-92 NSCLC, -46.6% (active). The growth in the test on NCI-H522 lung was -32.6% (active); with A549/ATCC NSCLC it was 35.1%; with 786-0 renal, 8.47% (active); in the test on COLO 205 colon it was -42.1% (active).
In the case of `O=S(=O)(NCCNc1nccc(-n2cnc3ccccc32)n1)c1ccc(Cl)cc1`, the growth was 101% in the test on NCI-H23 lung; 91.1% in the test with NCI-H226 lung; 95.3% with NCI-H322M lung; 95.4% in the test on HOP-62 NSCLC; 103% in the test with NCI-H460 lung; 90.2% in the test on HOP-92 NSCLC. Besides, the growth in the test with NCI-H522 lung was 92.1%; in the test with A549/ATCC NSCLC, 103%; with 786-0 renal, 99%; with COLO 205 colon, 104%.
Regarding `CC(=O)c1nnn(-c2c(C(=O)n3nc(C)cc3C)sc(=S)n2-c2ccccc2)c1C`, the growth was 106% in the test with NCI-H23 lung; 95.7% with NCI-H226 lung; 107% in the test on NCI-H322M lung; 107% in the test with HOP-62 NSCLC; 113% in the test on NCI-H460 lung; 113% with HOP-92 NSCLC. Besides, the growth in the test with NCI-H522 lung is 99.8%; with A549/ATCC NSCLC it was 103%; in the test with 786-0 renal, 111%; in the test with COLO 205 colon, 108%.
Turning to `NS(=O)(=O)c1ccc(Nc2nc(N/N=C/c3ccc(Cl)cc3)nc(Nc3ccccc3)n2)cc1`, the growth was 87.1% in the test on NCI-H23 lung; 81.4% with NCI-H226 lung; 93.1% in the test with NCI-H322M lung; 83.1% with HOP-62 NSCLC; 72.2% in the test on NCI-H460 lung; 91% with HOP-92 NSCLC. In addition, the growth was 79.1% in the test on NCI-H522 lung, 62.6% in the test on A549/ATCC NSCLC, 40.3% in the test with 786-0 renal and 73.8% with COLO 205 colon.
Take `COc1cc(/C=C2\C(=O)Nc3cc(Cl)ccc32)ccc1OCc1ccc(F)cc1`: the growth with NCI-H23 lung is 101%; in the test with NCI-H226 lung it was 91.2%; in the test with NCI-H322M lung, 98.2%; in the test with HOP-62 NSCLC, 95.9%; with NCI-H460 lung it was 99%; in the test on HOP-92 NSCLC it was 89.2%. For the same compound, the growth is 92.9% with NCI-H522 lung, 108% in the test with 786-0 renal and 110% in the test with COLO 205 colon.
`O=C1Nc2ccccc2/C1=C/c1ccc(CO)n1-c1ccc(Cl)cc1`: the growth is 67% with NCI-H23 lung; 81% with NCI-H226 lung; 102% in the test with NCI-H322M lung; 59.7% in the test with HOP-62 NSCLC; 35.6% in the test on NCI-H460 lung; 75.4% in the test with HOP-92 NSCLC. The growth with NCI-H522 lung is 53.7%; with A549/ATCC NSCLC, 59%; in the test on 786-0 renal, 88.4%; with COLO 205 colon it was 71.8%.
Consider `CC(=O)Nc1cccc(Nc2nc(N[C@H](C)c3ccccc3)c3ccccc3n2)c1`, for which the growth in the test on NCI-H23 lung was 52.3%; with NCI-H226 lung, 82.6%; with NCI-H322M lung it was 90.3%; in the test with HOP-62 NSCLC, 72.6%; in the test on NCI-H460 lung, 41.2%; in the test with HOP-92 NSCLC, 22%. For the same compound, the growth was 40.7% in the test on A549/ATCC NSCLC, 54.9% in the test on 786-0 renal and 44.1% with COLO 205 colon.
Turning to `O=C(NNc1nc2cc(F)ccc2n2c(CN3CCCC3)ccc12)c1cnccn1`, the growth with NCI-H23 lung was 26.3%; with NCI-H226 lung, 18.2%; with NCI-H322M lung, 27.1%; in the test on HOP-62 NSCLC, 17.6%; with NCI-H460 lung it was 2.93% (active); in the test with HOP-92 NSCLC, 18.2%. Further, the growth is -3.33% (active) with NCI-H522 lung, 13.6% in the test with A549/ATCC NSCLC, 12.7% in the test with 786-0 renal and 7.69% (active) in the test with COLO 205 colon.
Take `Cc1ccc(-c2cc3nc(C(Cl)Cl)nc(-c4cccs4)n3n2)cc1`: the growth was 83.9% with NCI-H23 lung; 87.3% in the test with NCI-H226 lung; 38.6% with NCI-H322M lung; 54.1% with HOP-62 NSCLC; 3.91% (active) in the test on NCI-H460 lung; 80% with HOP-92 NSCLC. Also, the growth is 97.9% in the test with NCI-H522 lung, 67.9% in the test on A549/ATCC NSCLC, 100% with 786-0 renal and 43.7% with COLO 205 colon.
